The text below walks through data of PubChem BioAssay (NCI).

SMILES strings stand for the structures. The panel holds about 83,000 compounds, 20% with a hit somewhere; the sample as a whole holds those more often.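 In brief: 96-well plates, 48 h treatment, single concentration, percent growth endpoint.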 Values without a mark were called inactive. Active and inactive are the calls of the source.

This experiment concerns NCI-H23 lung. Nature of the experiment: NCI-60 one-dose screen, 48 h (100 = growth as untreated, 0 = no growth, -100 = all killed). The conditions noted are these: 10 µM unless noted. As to the method:
Growth inhibition of the NCI-H23 human Non-Small Cell Lung tumor cell line is measured as a screen for anti-cancer activity. Cells are grown in 96 well plates and exposed to the test compound for 48 hours. Compounds are tested at a single concentration, which is 10^-5 M for most compounds. The reported endpoint is percent growth (GI% or GIPRCNT), where numbers from 0 - 100% represent growth inhibition, and numbers from -100% - 0 represent cell death. For example, a value of 40 represents 60% growth inhibition. A value of 0 means no net growth occurred over the course of the experiment. A value of -40 indicates 40% of cells at the beginning of the experiment died by the end of the experiment. A value of -100 means all cells are dead at the end of the experiment.
NCI-60 Human Tumor Cell Lines Screen was performed using the standard one-dose NCI protocol, which is described in more detail at https://dtp.cancer.gov/discovery_development/nci-60/default.htm.
Compounds with GIPRCNT values below 10 were considered active. Activity score was based on GIPRCNT using the following formula: […]
Score is 0 for GIPRCNT values of 100 or above, 50 for GIPRCNT values of 0, and 100 for GIPRCNT values of -100.
Turning to `Cc1ccc(S(=O)(=O)N2CCC(C(=O)Nc3ccc(F)cc3F)CC2)cc1`, the growth was 95.8%.

Take `Cc1ccc(Oc2nc3ccccc3cc2-c2nnc(Cn3c(COc4ccccc4)nc4ccccc43)o2)cc1`: the growth is 66.5%.

Consider `COc1ccc(S(=O)(=O)NCCNc2nccc(-c3c(-c4ccccc4)nc4sccn34)n2)cc1`, for which the growth was 37%.

With `Nc1ccc(S(=O)(=O)c2ccc(Cl)cc2)cc1`, the growth was 97.9%.

For the compound `O=C(O)c1ccc(-n2c(=O)c3ccccc3c3ccccc3c2=O)cc1`, the growth was 102%.

As to `C=C1C(=O)O[C@H]2[C@H]1CC/C(Cn1cc(-c3ccsc3)nn1)=C\CC[C@@]1(C)O[C@@H]21`, the growth is -14.9% (active). Turning to `Cc1ccc(C(=O)c2sc3nc4c(cc3c2N)CCCC4)c(C)c1`, the growth is 35.1%. For `CCN1C(=O)N(CC)C2C1NN=c1s/c(=C\c3cccc(F)c3)c(=O)n12` (stereo not given) the value was 33.9%. As for `CCOC(=O)[C@H](CSSc1ncnc2cc[nH]c12)NC(=O)[C@@H](C)c1ccc2cc(OC)ccc2c1`, the growth is 19.9%. For `COc1cc2nc(Cl)nc(NCCO)c2cc1OC`, the growth was 108%. Turning to `CN(C)CCCNC(=O)C(c1ccccc1)c1ccccc1`, the growth is 93.5%.

For `O=C1c2ccccc2C(=O)c2c1oc1oc3c(c(=O)c21)c(=O)n(-c1ccccc1)c1ccccc31`, the growth is 38.2%. Consider `O=c1cc(C2NCCc3c2[nH]c2ccccc32)c2c(ccc3ccccc32)o1` (stereo not given), for which the growth was 79.6%. Regarding `COc1ccc(C2=NN(c3ccc(S(N)(=O)=O)cc3)C(c3cn(-c4ccccc4)nc3-c3ccc(Cl)cc3)C2)cc1` (stereo not given), the growth is 93.9%. As to `COc1cc(NC(=O)c2cc3ccccc3nc2Nc2ccc(F)cc2)cc(OC)c1OC`, the growth was 39.8%.

On to `C=C1C(=O)O[C@H]2[C@H]1CC/C(COC(=O)NCCc1ccc(OC)cc1)=C\CC[C@@]1(C)O[C@@H]21`, for which the growth is 66.6%.

In the case of `COc1cccc(-c2nc3sccn3c2-c2ccnc(NCCNS(=O)(=O)c3ccccc3)n2)c1`, the growth was 65.8%.

On to `NC(=O)c1c(NC(=O)c2ccc3c(c2)OCO3)sc2c1CCC(=O)C2`, for which the growth was -12.6% (active). With `COc1cccc2cc(-c3cc4ccccc4[nH]3)c(=NC(=O)c3ccc(Cl)cc3)oc12`, the growth is 40.2%. The value for `COc1cc(/C=C\c2cc(OC)c(OC)c(OC)c2)cc(N/C=C\C(=O)c2c[nH]c3ccccc23)c1OC` was 60.5%; that for `CC(Cc1nnc(SCC(=O)Nc2ccc(I)cc2)n1N)c1ccccc1` (stereo not given) was 99.8%; that for `COc1cc(NCCCN=C(N)NC(N)=NC(C)C)c2ncccc2c1` was 34.7%. The value for `COc1ccc(NC(=O)CSc2nc3ccccc3c(=O)n2-c2ccccc2C(F)(F)F)c(OC)c1OC` was 102%; that for `Cc1nc(Nc2cccnc2)sc1C(=O)/C=C/c1ccc(F)cc1` was 82.3%.

With `C#CCN1C(=O)/C(=c2\sc3n(c2=O)C2C(NN=3)N(CC)C(=O)N2CC)c2ccccc21` (stereo not given), the growth was 18.5%. In the case of `O=C(COc1ccccc1)N1N=C(c2ccc(Cl)cc2)CC1c1c[nH]c2ccccc12` (stereo not given), the growth is 76.1%. The value for `Cc1ccc2c(c1)C(C)Cc1c(ncnc1-n1cnc3ccccc31)N2C` (stereo not given) was 28.9%; that for `CCOC(=O)CC(C#N)(CC(=O)OCC)C(=O)OCC` was 106%; that for `CCOC(=O)C(Cc1ccccc1)n1c(O)c(C=Nc2ccc(C(=O)OCCN(CC)CC)cc2)sc1=O` (stereo not given) was 102%. The value for `Clc1ccc(/C=C/c2nc(N3CCOCC3)c3nc(Cl)c(Cl)cc3n2)cc1` was 92.2%. For `COc1cc(NS(C)(=O)=O)ccc1Nc1c2ccc([N+](=O)[O-])cc2nc2c(C)cccc12`, the growth was -0.0901% (active). Turning to `O=C(CSc1nc(-c2ccc(Cl)cc2)cn1-c1ccc(Cl)cc1)c1ccc(Br)cc1`, the growth is 77.1%. The value for `COc1cc(Cn2c(-c3nonc3N)nc3ccccc32)ccc1C` was 25.1%. `CC1=CNNc2c3ncnc-3ncn21`: the growth was 98%.

Turning to `CC(C)C(C(=O)CCN(C)C)c1ccc(Cl)cc1` (stereo not given), the growth was 103%.

Regarding `COC(=O)C(CC(=O)c1ccc(-c2ccccc2)cc1)c1ccccc1` (stereo not given), the growth is 76.6%. For `COc1ccc(C(=O)c2cc(OC)c(OC)c(OC)c2)cc1/C=C/C(=O)c1ccc(OC)c(OC)c1` the value was 32.2%; for `Nc1cccc2c1CN(C1CCC(=O)NC1=O)C2=O` (stereo not given), 99.4%.

As for `CN(C)c1nc(N)c(N=O)c(N)n1`, the growth was 107%. For `Cc1ccnc2nc(C(=O)OCC(=O)Nc3ccc(-c4ccccc4)cc3)nn12` the value was 99.5%.
